CHRM1 antagonist – blocks human M1 muscarinic receptor | inhibition, % at 3 µM | P11229 | CHO-K1 hM1, Fluo-8 calcium fluorescence, ACh EC80 antagonist | actives 1.3% (n = 360,000) | AID 588852;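 active = percent inhibition above its own plate's cutoff, namely the mean of that plate's compound wells plus 3 SD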;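 also: peak over basal fluorescence ratio during 140 s after agonist addition; 0% = ACh EC80 plus DMSO and 100% = DMSO alone without agonist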
Target sequence (P11229 whole entry, looked up): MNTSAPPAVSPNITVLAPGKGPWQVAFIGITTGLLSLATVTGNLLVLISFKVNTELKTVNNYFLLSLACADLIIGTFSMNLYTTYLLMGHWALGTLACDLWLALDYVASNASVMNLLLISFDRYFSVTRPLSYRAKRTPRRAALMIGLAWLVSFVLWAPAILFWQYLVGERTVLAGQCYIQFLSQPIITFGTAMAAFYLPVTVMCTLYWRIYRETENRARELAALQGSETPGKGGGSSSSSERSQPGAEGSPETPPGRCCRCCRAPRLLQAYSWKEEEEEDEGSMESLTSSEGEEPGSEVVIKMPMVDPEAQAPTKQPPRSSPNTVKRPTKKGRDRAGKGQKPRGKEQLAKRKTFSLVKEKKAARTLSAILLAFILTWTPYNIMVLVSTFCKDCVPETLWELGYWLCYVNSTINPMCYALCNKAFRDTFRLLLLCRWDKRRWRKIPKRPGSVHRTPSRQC
SKN-1 block – blocks SKN-1 activity in C. elegans. inhibition, % at 21.8 µM. actives 0.49% (n = 360,000). C. elegans VP596 Pgst-4::GFP/RFP ratio, acrylamide-induced, 24 h. AID 624304;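 active = interference check ratio from 0.5 to 1.5 plus GFP to RFP signal ratio inhibition reaching or exceeding a fixed threshold, cut at about 30% in these data, passing the limit was not always enough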
M1 PAM – human CHRM1 positive allosteric modulation; P11229; CHO-K1 hM1, Fluo-8 calcium fluorescence, ACh EC20; 0% = ACh EC20, 100% = maximal ACh; activation, % at 3 µM; actives 0.088% (n = 360,000); in the data active = activation above about 19%, passing the limit was not always enough
ATG4B inh – inhibitors of human ATG4B cysteine protease | Q9Y4P1 | ATG4B cleavage of LC3-PLA2, NBD-HPC fluorescence, 1 h | inhibition, % at 8.33 µM | actives 0.51% (n = 340,000) | AID 504462; in the data active = inhibition above about 40%
CHRM1 agonist – agonists of human M1 muscarinic receptor | activation, % at 3 µM | CHO-K1 hM1, Fluo-8 calcium fluorescence, agonist mode; 0% DMSO, 100% acetylcholine EC100 | P11229 | actives 0.33% (n = 360,000);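 active = activation above the run's mean compound activation plus 3 SD, cut at about 16% in these data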;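 also: peak over basal fluorescence ratio within a 140 s kinetic read after compound addition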
Myeloid diff 2 – promotes myeloid progenitor differentiation. calls only at 10 µM. ER-HoxA9 myeloid progenitors, lysozyme-GFP differentiation, flow cytometry. actives 1% (n = 360,000). AID 624256;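 active = normalized GFP-positive differentiation at or above the plate's own cutoff, the solvent-only control mean plus 3 SD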;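 also: cells exposed to compound for four days before flow analysis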
The depositor's hits bear a star; i = inactive; ? = inconclusive; . = no result shown; + = active, no number. Shown are actives, neighbours in structure and some others; about 3.5% of the full set was active somewhere.

SMILES | CHRM1 antagonist | SKN-1 block | M1 PAM | ATG4B inh | CHRM1 agonist | Myeloid diff 2
CCc1ccccc1NC(=O)C1CCN(C(=O)c2ccc([N+](=O)[O-])cc2)CC1 | 6 | 0 | 8 | -2 | -3 | i
Clc1ccc(-c2c[n+](Cc3ccc(Cl)cc3Cl)c3n2CCCCC3)cc1 | 48* | -19 | -21 | -1 | -7 | i
COCC1CCCN(Cc2nc(C(c3ccccc3)c3ccccc3)no2)C1 (stereo not given) | -5 | -2 | -4 | 1 | -7 | i
Cc1ccc(S(=O)(=O)N2CCCN(C)c3nc4ccccc4nc32)cc1 | 4 | 17 | 0 | -3 | -3 | +
O=C(Nc1ccc(F)cc1)Nc1ccc(N2CCOCC2)c2nonc12 | 4 | 11 | -7 | -6 | -5 | i
Cn1nc(C(=O)NNC(=O)CCc2ccccc2Cl)c2ccccc2c1=O | -6 | 9 | -1 | -10 | -2 | +
O=C(CN1C(=O)C2C3C=CC(C3)C2C1=O)OCC(=O)c1ccc(Br)cc1 (stereo not given) | -16 | 4 | 7 | 2 | 1 | i
O=C(/C=C/Nc1ccccc1O)c1ccco1 | -5 | 6 | 4 | 6 | -2 | i
CCOC(=O)c1c(C)[nH]c(C)c1C(=O)COC(=O)/C=C/c1ccc(OC(F)F)cc1 | 3 | 1 | -5 | -15 | -7 | +
O=C(Nc1ccc(Br)c(C(F)(F)F)c1)c1ccc(C(F)(F)F)cc1 | 63* | -9 | -23 | -8 | 0 | i
Cc1ccccc1C(OCCN(C(C)C)C(C)C)c1ccccc1 (stereo not given) | 101* | 10 | -27 | 31 | -14 | i
CCOc1ccc(/C=C/C(O)=C2/C(=O)NC3(C)CC2c2ccccc2O3)cc1OC (stereo not given) | 44* | 6 | -15 | -6 | 0 | i
CCCNC(=O)c1ccc2c(c1)C1C3CCC(C3)C1C(c1ccccc1)N2 (stereo not given) | 2 | 48* | -1 | -15 | -3 | i
O=C1Oc2ccccc2C(=O)/C1=C\N1CCN(c2ccccc2)CC1 | 18 | 7 | -5 | 3 | -1 | i
Cc1cc(C)c2c(c1C)C(=O)CCC2 | -6 | 6 | 7 | -5 | -5 | i
Cc1ccc(S(=O)(=O)CCC(=O)OCC(=O)N(Cc2ccccc2)C(C)C)cc1 | 0 | -14 | 1 | 4 | -2 | i
COC(=O)C[C@H]1C=C[C@H](NC(=O)Nc2ccccc2)[C@@H](CO)O1 | . | -2 | . | . | . | i
Cc1ccc(CN(C)C(=O)CN2C(=O)NC3(CCCc4ccccc43)C2=O)c(C)c1 (stereo not given) | -11 | -5 | 14 | -1 | -2 | i
COc1ccc(Cl)cc1C(=O)CSc1nnnn1C1CCCCC1 | 27* | 8 | -16 | -11 | -3 | i
COc1ccc(OC)c(S(=O)(=O)Nc2ccc3c(c2)N(C(C)=O)CCC3)c1 | 1 | -3 | -4 | 11 | -6 | i
COC(=O)c1ccc(CN2CCCC(C(=O)Nc3cccc(-n4cccn4)c3)C2)cc1 (stereo not given) | 41* | 6 | -12 | 1 | 38* | i
CC(=O)Nc1ccc(CNc2nc3cc(-c4cccc(C(F)(F)F)c4)sc3c(=O)n2C)cc1 | -18 | 4 | 11 | . | -1 | ?
CCOC(=O)C1=c2/c(=C/c3ccncc3)c(N)c(C(=O)OC)n2C(=O)C(c2ccncc2)S1 (stereo not given) | -9 | -3 | 5 | -2 | -4 | i
Oc1ccccc1N1CCN(CC(O)COC2CCCc3ccccc32)CC1 (stereo not given) | 39* | -16 | -29 | 4 | -11 | i
COc1ccc(-c2cc(C(F)F)n3ncc(C(=O)N4CCN(C(=O)c5ccco5)CC4)c3n2)cc1 | -4 | 10 | 1 | -5 | -10 | +
SMILES | CHRM1 antagonist | SKN-1 block | M1 PAM | ATG4B inh | CHRM1 agonist | Myeloid diff 2
Cc1ccc(CSc2nc3ccncc3n2CC(=O)Nc2cc(C)cc(C)c2)cc1 | 2 | 0 | 0 | 9 | -5 | i
CCOC(=O)C1=C(C)N=c2s/c(=C\c3ccc(OC(C)=O)c(OCC)c3)c(=O)n2C1/C=C/c1ccccc1 (stereo not given) | -11 | 33 | 10 | -27 | -3 | i
COCC(=O)N1C[C@H]2CON(C)[C@H]2C[C@H]1c1cccc(-c2ccc(C#N)cc2)c1 | -10 | 9 | 5 | 9 | -2 | i
CCCN(CCC)CCCNC(=O)C1CCC(CNS(=O)(=O)c2cccc3nsnc23)CC1 (stereo not given) | 51* | 15 | -19 | -17 | -6 | i
O=C(NNC(=O)c1ccc(NC(=O)c2ccccc2)cc1)Nc1ccccc1 | 1 | -9 | 7 | 6 | 0 | +
COc1cc(C(=O)NC2CC(C)(C)CC(C)(C)C2)ccc1OC1CCN(C(C)=O)CC1 | -11 | -2 | 7 | -5 | -8 | i
CN(C)CC(O)COc1cc2ccccc2cc1C(=O)N1CCCCC1 (stereo not given) | 33* | -15 | -6 | 0 | 10 | i
CCC1(C)Cc2c(C#N)c(N)sc(=S)c2CO1 (stereo not given) | -31 | 46* | 8 | -12 | -2 | i
CC(C)C(O)(C#CCN1CCCC1)c1ccccc1 (stereo not given) | 92* | 23 | -22 | -6 | -5 | i
CCOC(=O)c1sc(-c2ccc(Br)cc2)cc1N | -6 | 4 | 0 | 4 | -8 | i
CC(=O)c1ccc(NC(=O)c2ccc([N+](=O)[O-])o2)cc1 | -8 | 0 | 8 | -2 | 1 | ?
COc1ccc(CN(C#N)c2nc(SC)nc(N(C)C)n2)cc1 | 3 | 1 | -4 | -2 | -4 | i
Cc1nc(CNC(=O)CC2C(=O)NCCN2Cc2ccoc2)nc2c1CCCC2 (stereo not given) | -9 | -7 | 10 | 1 | -3 | i
Cc1ccc(OCC(=O)Nc2ccc(N3CCN(C(=O)c4ccco4)CC3)cc2)cc1C | 20 | -8 | -11 | -5 | 2 | +
COC(=O)CCCCCCCCCCN1CCCCC1 | 27* | 7 | -24 | -5 | -8 | i
CC1=C(C)/C(=N\OS(=O)(=O)c2ccccc2)C=CC1=O | 21* | 1 | -9 | -10 | 8 | .
C[C@@H]1CN([C@H](C)CO)C(=O)c2cc(NC(=O)Nc3ccc(C(F)(F)F)cc3)ccc2O[C@H]1CN(C)C(=O)Nc1ccc(F)cc1 | 5 | 12 | -6 | -19 | 1 | +
CN(C)CCCC1Sc2ccccc2Sc2ccccc21 (stereo not given) | 76* | 9 | -25 | -8 | -3 | i
COc1ccc(CN2C(=O)CN(S(C)(=O)=O)CC2(C)C(=O)Nc2ccc3c(c2)OCCO3)cc1OC (stereo not given) | . | 15 | . | . | . | i
CN(C)c1ccc(C(=N)Cc2ccc3ccccc3n2)cc1 | -8 | 33 | -1 | . | -2 | +
Cn1c(=O)c(C(=O)COc2ccc(C#N)cc2)c(N)n(Cc2ccccc2)c1=O | 9 | -2 | -6 | -6 | 28* | i
O=C(NC(=S)Nc1cc(Cl)ccc1O)c1cccc(Br)c1 | -9 | 16 | 8 | 3 | -3 | +
